Bioassay records as filed in PubChem.
DT40 TDP1 CPT = DT40-hTDP1 cell growth loss with CPT; chicken DT40 Tdp1-/-;hTDP1 cells + 20 nM CPT, ATP luminescence, 48 h; Potency, µM (doses to about 46.2 µM), inactives show at the top dose activity change, negative = growth inhibition, usual class: inhibitors; 12% of 420,000 active; also: nearly all actives have a fitted effect of over 55% in size
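Chicken DT40 Tdp1-/- cells stably complemented with human TDP1 were seeded at 400 cells/well in medium containing 20 nM camptothecin, exposed to pin-transferred compounds, and grown at 37 °C for at least 48 hr. Viability was read as ATP luminescence.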
VP16 counter = inhibits Gal4-VP16 luciferase reporter, ROR gamma counter-screen. Drosophila S2 Gal4-VP16 UAS-luciferase, luminescence, 20 h. Potency, µM (highest dose often 53.6 µM), without a hit: at the highest dose activity, negative = inhibition, hits mostly inhibitors. 3.5% of 310,000 active. AID 2546;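 also: Gal4-VP16 expression switched on by copper sulfate through the metallothionein promoter; nearly all actives have a fitted effect of over 50% in size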
TDP1 cell noCPT = qHTS for Inhibitors of human tyrosyl-DNA phosphodiesterase 1 (TDP1): qHTS in cells in absence of CPT; AID 686978, 2013; 15% of 420,000 active; Potency, µM (series often up to 46.2 µM), inactives show top-dose activity change, negative = growth inhibition, usual class: inhibitors; DT40 Tdp1-/- hTDP1 cells, no CPT, ATP luminescence, 48 h; also: nearly all actives have a fitted effect of over 55% in size
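Growth kinetics read by CellTiter-Glo luminescence after ≥48 hr at 37 °C. Cells: DT40 Tdp1-/- stably carrying human TDP1, 400 per well, compound exposure in the absence of CPT (DMSO vehicle).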
12-LOX inh = blocks human arachidonate 12S-lipoxygenase | purified 12hLO, xylenol orange hydroperoxide absorbance | Potency, µM (series often up to 108 µM), without a hit: top-dose activity change, negative = inhibition, hits mostly inhibitors | 1.1% of 580,000 active
Target sequence (P18054 whole entry, looked up): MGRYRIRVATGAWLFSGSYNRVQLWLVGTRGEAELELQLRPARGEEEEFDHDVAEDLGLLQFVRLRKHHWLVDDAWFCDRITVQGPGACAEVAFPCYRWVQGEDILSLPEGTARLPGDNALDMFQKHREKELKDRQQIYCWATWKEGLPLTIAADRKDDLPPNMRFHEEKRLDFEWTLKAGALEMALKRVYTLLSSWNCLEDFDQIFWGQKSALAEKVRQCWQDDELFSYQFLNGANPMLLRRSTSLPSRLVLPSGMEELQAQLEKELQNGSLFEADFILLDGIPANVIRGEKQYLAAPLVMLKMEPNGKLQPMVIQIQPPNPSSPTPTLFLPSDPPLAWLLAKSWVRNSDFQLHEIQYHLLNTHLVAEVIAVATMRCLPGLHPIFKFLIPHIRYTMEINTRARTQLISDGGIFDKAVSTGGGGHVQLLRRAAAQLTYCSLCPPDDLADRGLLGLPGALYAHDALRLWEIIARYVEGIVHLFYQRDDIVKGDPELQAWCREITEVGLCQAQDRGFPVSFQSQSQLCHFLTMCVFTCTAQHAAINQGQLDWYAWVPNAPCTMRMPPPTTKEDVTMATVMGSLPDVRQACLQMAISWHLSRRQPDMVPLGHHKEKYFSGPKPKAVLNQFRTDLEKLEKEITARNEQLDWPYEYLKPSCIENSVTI
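Hydroperoxide product was detected by ferrous iron/xylenol orange as the 573 to 405 nm absorbance ratio. Arachidonic acid at 40 uM (final) was turned over for 30 min at room temperature by 150 nM human 12hLO, pH 7.0 Hepes buffer, after 15 min compound preincubation.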
ELG1 DNA repair = ELG1-dependent DNA repair inhibition; HEK293T ELG1-luciferase reporter, luminescence, 16 h; DNA damage induced by 5-fluorouridine; Potency, µM (series often up to 46.1 µM), for inactives: at the top dose activity change, negative = inhibition, hits mostly inhibitors; 2.3% of 330,000 active; also: nearly all actives have a fitted effect of over 55% in size
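5-Fluorouridine DNA damage + compound/DMSO, 2,000 cells/well, 16 h, 37 °C/5% CO2. ONE-Glo, 30 min RT, luminescence. Readout = decrease in reporter signal.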
RORgamma inh = blocks mouse ROR gamma transcriptional activity. P51450. Drosophila S2 Gal4-RORgamma UAS-luciferase reporter, 20 h. Potency, µM (titrated, usually from 53.6 µM), without a hit: at the top dose activity change, negative = inhibition, hits mostly inhibitors. 5.4% of 310,000 active. AID 2551; also: nearly all actives have a fitted effect of over 60% in size
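A Gal4/UAS one-hybrid system in insect cells: metallothionein-promoter Gal4–ROR gamma fusion plus Photinus luciferase reporter. Copper sulfate 700 uM final, 20 hr ambient incubation, luminescent detection after 10 min with reagent.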
Numbers without * were called inactive; i = inactive; ? = inconclusive; nt = not tested or not shown; [ ] = dose if it differs, or a comment. Shown are actives, neighbours in structure and some others; about 15% of the full set was active somewhere. Calls follow the shape of the dose curve; as a rule, active = well fitted curve in the direction sought with a large enough effect; inconclusive = small, poorly fitted or top-dose-only effect, or another doubt; inactive = no such curve, though single readings can be large; an effect the other way counts as inactive or inconclusive. % is scaled to controls: 0 for no effect and ±100 for the full control effect; potency is read from the fitted curve at half-maximal effect.

SMILES	DT40 TDP1 CPT	VP16 counter	TDP1 cell noCPT	12-LOX inh	ELG1 DNA repair	RORgamma inh
COc1ccc(O)c(C(=O)CC(=O)c2ccccc2)c1	nt	12.6µM*	nt	nt	?	7.08µM*
COc1ccc2cc(C(=O)OC(C)C(N)=O)c(C)nc2c1 (stereo not given)	nt	nt	nt	31.3%	nt	nt
COc1ccc(/C=N/NC(=O)c2ccc(O)cc2O)cc1CSc1ccccn1	-9.5%	2µM*	?	-3.3%	?	0.0891µM*
Cc1nc2ccc(C(=O)N3CCCC3CN3CCCC3)cc2nc1C (stereo not given)	nt	nt	nt	-12.0%	nt	nt
Cc1cc(C)c2cc(C#N)c(NCCCN)nc2c1	?	nt	20.6µM*	-10.4%	nt	nt
CN(Cc1cccnc1)Cc1nc(C2(O)CCN(C(=O)c3ccc(F)cc3)CC2)cs1	nt	nt	nt	133.2%	nt	nt
CCN1C(=O)[C@H]2[C@@H](c3ccc(C(F)(F)F)cc3)N[C@]3(CCCN(Cc4ccc(F)cc4)C3=O)[C@H]2C1=O	20.6µM*	nt	9.2µM*	-14.5%	nt	nt
O=C(CSc1nc(Nc2ccccc2)nc(N2CCOCC2)n1)Nc1ccc([N+](=O)[O-])cc1	18.4µM*	-19.5%	14.6µM*	-18.1%	?	-17.8%
Cc1nc2c(-c3ccccc3)c[nH]n2c(=O)c1Cc1ccccc1	23.1µM*	-8.6%	23.1µM*	-2.8%	?	3.6%
COCCn1c(C)cc(C(=O)CSc2ccc3ccccc3n2)c1C	?	4.9%	?	-28.4%	?	?
CON(C)C(=O)CC1Sc2ccc(Cl)cc2NC1=O (stereo not given)	nt	nt	nt	5.7%	nt	nt
Cn1cccc1CN1CCC2(C1)C(=NC1CCCCC1)NC(=O)N2c1cccnc1 (stereo not given)	nt	nt	nt	14.4%[6.33 µM]	nt	nt
O=[N+]([O-])c1ccc(S(=O)(=O)Nc2ncccn2)cc1	-12.6%	-0.9%	9.4%	-26.7%	12.8%	-2.5%
CCCCn1c(NC(=O)C2CCCCC2)nc2ccccc21	?	2.82µM*	?	0.0%	0.2%	1.26µM*
CCOC(=O)C1=C(CNc2ccc(C)cc2)NC(=O)NC1c1ccccc1 (stereo not given)	nt	nt	nt	-4.9%	nt	nt
Cn1cnnc1-c1nn(C)c2c1CN(C(=O)c1cc3ccccc3[nH]1)CC2	nt	nt	nt	12.9%	nt	nt
COc1ccc2oc(=O)c(C(=O)NCCc3c(C)[nH]c4ccccc34)cc2c1	nt	nt	nt	-6.2%	nt	nt
COc1cccc(-c2n[nH]c3c2CC(=O)N(Cc2ccccn2)C3)c1	nt	nt	nt	9.0%[176 µM]	nt	nt
O=C(NCCc1ccccc1)C1Cc2c(-c3ccc4c(c3)OCO4)ccnc2O1 (stereo not given)	20.6µM*	nt	16.4µM*	-6.1%	nt	nt
CN(CC1CCOC1)S(=O)(=O)Cc1ccccc1 (stereo not given)	nt	nt	nt	29.5%	nt	nt
CCOC(=O)[C@]12CCCC=C1N(Cc1cccc3ccccc13)C(=O)[C@H](CC(=O)NCc1cccc3ccccc13)C2	?	nt	?	5.4%	nt	nt
COc1cccc(F)c1-c1nc2ccccc2n1C(C(=O)Nc1c(C)cccc1C)c1ccccc1 (stereo not given)	nt	nt	nt	-26.1%	nt	nt
c1ccc(C2CNCCc3ccccc32)cc1 (stereo not given)	?	-6.8%	-14.2%	11.5%	-4.9%	18.5%
COc1ccc(C2(C(=O)NCCc3ncc(C)n3CC3CC3)CC2)cc1	nt	nt	nt	15.5%	nt	nt
C=CCNC(=O)c1ccc2c3n(nc2c1)-c1ccc(Cl)cc1CO3	?	nt	?	-4.1%	nt	nt
SMILES	DT40 TDP1 CPT	VP16 counter	TDP1 cell noCPT	12-LOX inh	ELG1 DNA repair	RORgamma inh
O=C(CCN1C(=O)/C(=C/c2cccs2)SC1=S)N1CCCCC1	5.8µM*	?	7.31µM*	-7.4%	?	11.2µM*
COc1ccc(CCNC(=O)c2noc(-c3ccc(F)cc3)n2)cc1OC	nt	nt	nt	3.7%	nt	nt
COc1ccc(CCNC(=O)c2cc3cc(F)ccc3nc2C)cc1OC	20.6µM*	nt	9.2µM*	i	nt	nt
Cc1ccccc1C(=O)NNC(=O)CCc1ccccc1	24.7%	-8.5%	2.9%	12.2%	19.5%	34.3%
COc1cc(/C=N/Nc2nncc3ccccc23)cc(OC)c1OC	20.6µM*	11.2µM*	11.6µM*	34.2%	?	?
COc1cc2c(cc1OC)C(C)N(C(=O)c1cc3c(s1)-c1ccccc1OC3)CC2 (stereo not given)	?	-10.2%	20.6µM*	465.1%	?	-39.1%
CCCCCCOc1ccccc1/C=C(\C#N)C(=O)c1ccccc1	nt	nt	nt	-12.5%	nt	nt
N#C/C(=C\c1cccnc1)C(=O)Nc1ccc(Cl)cc1	?	1.4%	0.4%	?	0.3%	-25.2%
Cc1ccc2nc(-c3cccnc3)cc(C(=O)NCc3ccco3)c2c1	nt	nt	nt	-2.1%	nt	nt
COc1ccc(NC(=O)CSc2nc(-c3cc(OC)c(OC)c(OC)c3)[nH]c2-c2ccc(F)cc2)cc1	?	nt	23.1µM*	-27.8%	nt	nt
Cc1ccc(CN(Cc2ccco2)C(=O)COc2c(C)cc(C)cc2C)cc1	23.1µM*	nt	9.2µM*	?	nt	nt
CCOc1ccccc1/C=N/NC(=O)c1c(C)nc2ccc(Br)cn12	-1.4%	-3.8%	-3.7%	16.3%	-11.2%	-25.0%
Cc1cccc(NC(=O)c2cccc([N+](=O)[O-])c2O)c1C	16.4µM*	nt	13µM*	?	nt	nt
Cc1noc(C(C)N2CCN(c3oc(C4CC4)nc3C#N)CC2)n1 (stereo not given)	nt	nt	nt	-20.8%	nt	nt
C[C@@H](NC(=O)C1CC1)c1onc(-c2ccc(Cl)cc2)c1C(=O)O	nt	nt	nt	6.0%[176 µM]	nt	nt
CCc1ccc(OCC(=O)Nc2ccc(-c3cc4ccccc4oc3=O)c(OC)c2)cc1	6.51µM*	-7.7%	7.31µM*	2.6%	-4.7%	?
